In PubChem BioAssay AID1159580 (chemical genetic matrix, 2015):
Several values for one entry are separate records, joined by “and”; a condition that tells them apart may be missing. Identical values can stand only once. Hit rate of the full screen: of about 5,500 compounds, about 2,000 (36%) were called active. Another 18% or so got no clear call; they are omitted. No stated cut-off is given here; in the data, active means normalized growth mostly below about 0.91 (no sharp cut-off); inconclusive means no clear call, values can overlap the other calls; inactive means mostly above about 0.92. This is one part of the list.

Experiment: chemical genetic growth profiling, strain panel (AID 1159580);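 further: tested at 20 µM; growth read once vehicle control cultures reached saturation at 30 °C; 1 = growth at the plate median or of vehicle wells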
Settings: growth OD
[1] = S. cerevisiae deletion strains, locus YAL013W, strain DEP1, stronger effect = lower value
[2] = S. cerevisiae deletion strains, locus YBR021W, strain FUR4, stronger effect = lower value
[3] = S. cerevisiae deletion strains, locus YBR229C, strain ROT2, stronger effect = lower value
[4] = S. cerevisiae deletion strains, locus YCL029C, strain bik1, stronger effect = lower value
[5] = S. cerevisiae deletion strains, locus YDL035C, strain GPR1, stronger effect = lower value
[6] = S. cerevisiae deletion strains, locus YDL074C, strain BRE1, stronger effect = lower value
[7] = S. cerevisiae deletion strains, locus YDL101C, strain DUN1, stronger effect = lower value
[8] = S. cerevisiae deletion strains, locus YDL134C, strain PPH21, stronger effect = lower value
[9] = S. cerevisiae deletion strains, locus YDL185W, strain tfp1, stronger effect = lower value
[10] = S. cerevisiae deletion strains, locus YDL192W, strain arf1, stronger effect = lower value
[11] = S. cerevisiae deletion strains, locus YDR101C, strain arx1, stronger effect = lower value
[12] = S. cerevisiae deletion strains, locus YDR150W, strain NUM1, stronger effect = lower value
[13] = S. cerevisiae deletion strains, locus YDR162C, strain NBP2, stronger effect = lower value
[14] = S. cerevisiae deletion strains, locus YDR318W, strain mcm21, stronger effect = lower value
[15] = S. cerevisiae deletion strains, locus YDR388W, stronger effect = lower value
[16] = S. cerevisiae deletion strains, locus YDR502C, strain sam2, stronger effect = lower value
[17] = S. cerevisiae deletion strains, locus YEL061C, strain CIN8, stronger effect = lower value
[18] = S. cerevisiae deletion strains, locus YER110C, stronger effect = lower value
[19] = S. cerevisiae deletion strains, locus YER155C, strain BEM2, stronger effect = lower value
[20] = S. cerevisiae deletion strains, locus YER167W, strain BCK2, stronger effect = lower value
[21] = S. cerevisiae deletion strains, locus YGL078C, strain dbp3, stronger effect = lower value
[22] = S. cerevisiae deletion strains, locus YGL086W, strain mad1, stronger effect = lower value
[23] = S. cerevisiae deletion strains, locus YGL248W, strain PDE1, stronger effect = lower value
[24] = S. cerevisiae deletion strains, locus YGR078C, strain PAC10, stronger effect = lower value
[25] = S. cerevisiae deletion strains, locus YGR135W, strain pre9, stronger effect = lower value
[26] = S. cerevisiae deletion strains, locus YGR229C, strain SMI1, stronger effect = lower value
[27] = S. cerevisiae deletion strains, locus YGR252W, strain gcn5, stronger effect = lower value
[28] = S. cerevisiae deletion strains, locus YHR030C, strain SLT2, stronger effect = lower value
[29] = S. cerevisiae deletion strains, locus YHR079C, strain IRE1 (second series), stronger effect = lower value
[30] = S. cerevisiae deletion strains, locus YHR094C, strain hxt1, stronger effect = lower value
[31] = S. cerevisiae deletion strains, locus YHR129C, strain ARP1, stronger effect = lower value
[32] = S. cerevisiae deletion strains, locus YHR200W, strain rpn10, stronger effect = lower value
[33] = S. cerevisiae deletion strains, locus YIL066C, strain RNR3, stronger effect = lower value
[34] = S. cerevisiae deletion strains, locus YIL073C, strain SPO22, stronger effect = lower value
[35] = S. cerevisiae deletion strains, locus YIL125W, strain kgd1, stronger effect = lower value
[36] = S. cerevisiae deletion strains, locus YIR030C, strain dcg1, stronger effect = lower value
[37] = S. cerevisiae deletion strains, locus YJL095W, strain BCK1, stronger effect = lower value
[38] = S. cerevisiae deletion strains, locus YJL134W, strain LCB3, stronger effect = lower value
[39] = S. cerevisiae deletion strains, locus YJL168C, strain set2, stronger effect = lower value
[40] = S. cerevisiae deletion strains, locus YJL187C, strain SWE1 (second series), stronger effect = lower value
[41] = S. cerevisiae deletion strains, locus YJR043C, strain POL32, stronger effect = lower value
[42] = S. cerevisiae deletion strains, locus YJR075W, strain HOC1, stronger effect = lower value
[43] = S. cerevisiae deletion strains, locus YKL009W, strain mrt4, stronger effect = lower value
[44] = S. cerevisiae deletion strains, locus YKL068W, stronger effect = lower value
[45] = S. cerevisiae deletion strains, locus YKL085W, strain MDH1 (second series), stronger effect = lower value
[46] = S. cerevisiae deletion strains, locus YKL085W, strain MDH1, stronger effect = lower value
[47] = S. cerevisiae deletion strains, locus YKL190W, strain CNB1, stronger effect = lower value
[48] = S. cerevisiae deletion strains, locus YKR001C, strain vps1, stronger effect = lower value
[49] = S. cerevisiae deletion strains, locus YLR039C, strain RIC1, stronger effect = lower value
[50] = S. cerevisiae deletion strains, locus YLR058C, strain SHM2, stronger effect = lower value
[51] = S. cerevisiae deletion strains, locus YLR102C, strain apc9, stronger effect = lower value
[52] = S. cerevisiae deletion strains, locus YLR262C, strain YPT6, stronger effect = lower value
[53] = S. cerevisiae deletion strains, locus YLR268W, strain sec22, stronger effect = lower value
[54] = S. cerevisiae deletion strains, locus YLR330W, strain CHS5, stronger effect = lower value
[55] = S. cerevisiae deletion strains, locus YLR342W, strain FKS1 (second series), stronger effect = lower value
[56] = S. cerevisiae deletion strains, locus YLR371W, strain rom2, stronger effect = lower value
[57] = S. cerevisiae deletion strains, locus YLR418C, strain cdc73, stronger effect = lower value
[58] = S. cerevisiae deletion strains, locus YML016C, strain PPZ1, stronger effect = lower value
[59] = S. cerevisiae deletion strains, locus YML032C, strain rad52, stronger effect = lower value
[60] = S. cerevisiae deletion strains, locus YML124C, strain tub3, stronger effect = lower value
[61] = S. cerevisiae deletion strains, locus YMR078C, strain ctf18, stronger effect = lower value
[62] = S. cerevisiae deletion strains, locus YMR223W, strain ubp8, stronger effect = lower value
[63] = S. cerevisiae deletion strains, locus YMR263W, strain SAP30, stronger effect = lower value
[64] = S. cerevisiae deletion strains, locus YMR307W, strain GAS1, stronger effect = lower value
[65] = S. cerevisiae deletion strains, locus YNL067W, strain RPL9B, stronger effect = lower value
[66] = S. cerevisiae deletion strains, locus YNL128W, strain TEP1, stronger effect = lower value
[67] = S. cerevisiae deletion strains, locus YNL153C, strain GIM3, stronger effect = lower value
[68] = S. cerevisiae deletion strains, locus YNL233W, strain BNI4, stronger effect = lower value
[69] = S. cerevisiae deletion strains, locus YNL250W, strain rad50, stronger effect = lower value
[70] = S. cerevisiae deletion strains, locus YNL271C, strain bni1, stronger effect = lower value
[71] = S. cerevisiae deletion strains, locus YNL298W, strain CLA4, stronger effect = lower value
[72] = S. cerevisiae deletion strains, locus YNL307C, strain MCK1, stronger effect = lower value
[73] = S. cerevisiae deletion strains, locus YNL322C, strain KRE1, stronger effect = lower value
[74] = S. cerevisiae deletion strains, locus YNR052C, strain pop2, stronger effect = lower value
[75] = S. cerevisiae deletion strains, locus YOL006C, strain TOP1, stronger effect = lower value
[76] = S. cerevisiae deletion strains, locus YOL012C, strain htz1
[77] = S. cerevisiae deletion strains, locus YOL147C, strain pex11, stronger effect = lower value
[78] = S. cerevisiae deletion strains, locus YOR061W, strain CKA2, stronger effect = lower value
[79] = S. cerevisiae deletion strains, locus YOR069W, strain VPS5, stronger effect = lower value
[80] = S. cerevisiae deletion strains, locus YOR136W, strain idh2, stronger effect = lower value
[81] = S. cerevisiae deletion strains, locus YOR144C, strain elg1, stronger effect = lower value
[82] = S. cerevisiae deletion strains, locus YOR184W, strain ser1, stronger effect = lower value
[83] = S. cerevisiae deletion strains, locus YOR316C, strain cot1, stronger effect = lower value
[84] = S. cerevisiae deletion strains, locus YPL055C, strain LGE1, stronger effect = lower value
[85] = S. cerevisiae deletion strains, locus YPL241C, strain CIN2, stronger effect = lower value
[86] = S. cerevisiae deletion strains, locus YPR119W, strain clb2, stronger effect = lower value
[87] = S. cerevisiae deletion strains, locus YPR141C, strain kar3, stronger effect = lower value
[88] = S. cerevisiae deletion strains, locus YPR163C, strain tif3, stronger effect = lower value
[89] = S. cerevisiae deletion strains, locus YPR167C, strain met16, stronger effect = lower value
[90] = S. cerevisiae deletion strains, strain wtn01, stronger effect = lower value
[91] = S. cerevisiae strains, strain wild type, stronger effect = lower value

Measured: normalized growth

COc1cc(OC)c2c(=O)cc(-c3ccccc3)oc2c1
active: [6] 0.764 | [8] 0.886 | [10] 0.914 | [13] 0.752 | [14] 0.868 | [16] 0.907 | [20] 0.899 | [22] 0.924 | [23] 0.866 | [24] 0.805 | [25] 0.819 | [26] 0.664 | [29] 0.895 | [48] 0.839 | [49] 0.644 | [53] 0.877 | [55] 0.71 | [57] 0.685 | [59] 0.757 | [62] 0.875 | [63] 0.871 | [68] 0.846 | [72] 0.533 | [74] 0.902 | [75] 0.472 | [82] 0.792 | [88] 0.785 | [90] 0.868
0.51 (active) and 0.918 (inactive): [37]
0.718 (active) and 0.911 (inactive): [28]
inactive: [1] 0.912 | [2] 0.978 | [3] 0.949 | [4] 0.957 | [5] 0.864 | [7] 0.925 | [9] 0.951 | [11] 0.936 | [12] 0.949 | [15] 0.951 | [17] 0.941 | [18] 0.914 | [19] 0.951 | [21] 0.961 | [27] 0.793 | S. cerevisiae deletion strains, locus YHR079C, strain IRE1, stronger effect = lower value 0.925 | [30] 0.96 | [31] 0.934 | [32] 0.929 | [33] 0.912 | [34] 0.844 | [35] 0.975 | [36] 0.95 | [38] 0.948 | [39] 0.944 | [40] 0.879 | [41] 0.894 | S. cerevisiae deletion strains, locus YJR066W, strain TOR1, stronger effect = lower value 0.872 | [42] 0.884 | [43] 0.906 | [44] 0.967 | [45] 0.963 | [46] 0.963 | [47] 0.948 | [50] 0.913 | [51] 0.958 | S. cerevisiae deletion strains, locus YLR113W, strain HOG1, stronger effect = lower value 0.952 | [52] 0.652 | [54] 0.929 | [56] 0.959 | [58] 0.929 | [60] 0.952 | [61] 0.912 | [64] 0.625 | [65] 0.889 | [66] 0.939 | [67] 0.924 | S. cerevisiae deletion strains, locus YNL183C, strain NPR1, stronger effect = lower value 0.88 | [69] 0.923 | [70] 0.943 | [71] 0.941 | [73] 0.946 | [76] 0.858 | [77] 0.944 | [78] 0.941 | [79] 0.95 | [80] 0.965 | [81] 0.949 | S. cerevisiae deletion strains, locus YOR231W, strain MKK1, stronger effect = lower value 0.925 | [83] 0.943 | [84] 0.83 | [85] 0.946 | S. cerevisiae deletion strains, locus YPL256C, strain CLN2, stronger effect = lower value 0.911 | [86] 0.945 | [87] 0.967 | [89] 0.951 | [91] 0.905

COc1ccc(-c2cc(=O)c3c(OC)cc(OC)cc3o2)cc1
inactive: [1] 0.981 | [2] 0.903 | [3] 1 | [4] 1.01 | [5] 0.981 | [6] 0.905 | [7] 0.988 | [8] 0.984 | [9] 0.996 | [10] 0.986 | [11] 0.977 | [12] 1 | [13] 0.944 | [14] 0.973 | [15] 0.99 | [16] 0.963 | [17] 0.997 | [18] 1.02 | [19] 0.993 | [20] 0.989 | [21] 1 | [22] 1 | [23] 0.988 | [24] 0.948 | [25] 0.926 | [26] 0.873 | [27] 0.834 | [28] 0.997 | [29] 0.979 | [30] 1.01 | [31] 0.99 | [32] 0.992 | [33] 0.965 | [34] 0.983 | [35] 1.01 | [36] 0.993 | [37] 0.888 | [38] 0.994 | [39] 0.998 | [40] 0.957 | [41] 0.983 | [42] 0.968 | [43] 0.987 | [44] 1.01 | [45] 1.01 | [46] 1.01 | [47] 0.996 | [48] 0.996 | [49] 1.03 | [50] 0.988 | [51] 0.998 | [52] 1.02 | [53] 0.95 | [54] 0.999 | [55] 0.951 | [56] 1.01 | [57] 0.869 | [58] 1 | [59] 0.969 | [60] 1 | [61] 0.988 | [62] 0.972 | [63] 0.95 | [64] 0.839 | [65] 0.962 | [66] 0.981 | [67] 0.955 | [68] 0.923 | [69] 1.01 | [70] 1.02 | [71] 1 | [72] 0.93 | [73] 1.01 | [74] 0.995 | [75] 0.858 | [76] 1.8 | [77] 0.989 | [78] 0.999 | [79] 1 | [80] 0.996 | [81] 1 | [82] 0.967 | [83] 1 | [84] 0.92 | [85] 0.996 | [86] 1 | [87] 1.01 | [88] 0.971 | [89] 1 | [90] 0.963 | [91] 0.992
